In PubChem BioAssay AID1671188 (National Center for Advancing Translational Sciences (NCATS), 2021):
The campaign covered roughly 100,000 compounds. About 250 (0.25%) were called active. Roughly 7% stayed inconclusive and do not appear here. What follows is part of a selection rich in actives, with near analogues and random picks from the rest. Unmarked numbers belong to inactive results. Calls come from the whole dose curve; as a rule, active = well fitted inhibition curve with a large enough effect; inconclusive = small, poorly fitted or top-dose-only effect; inactive = flat fitted curve, though single readings scatter.

Target: Alanine aminotransferase 2 (Homo sapiens) (UniProt Q8TD30)
Sequence (Q8TD30 whole entry, looked up): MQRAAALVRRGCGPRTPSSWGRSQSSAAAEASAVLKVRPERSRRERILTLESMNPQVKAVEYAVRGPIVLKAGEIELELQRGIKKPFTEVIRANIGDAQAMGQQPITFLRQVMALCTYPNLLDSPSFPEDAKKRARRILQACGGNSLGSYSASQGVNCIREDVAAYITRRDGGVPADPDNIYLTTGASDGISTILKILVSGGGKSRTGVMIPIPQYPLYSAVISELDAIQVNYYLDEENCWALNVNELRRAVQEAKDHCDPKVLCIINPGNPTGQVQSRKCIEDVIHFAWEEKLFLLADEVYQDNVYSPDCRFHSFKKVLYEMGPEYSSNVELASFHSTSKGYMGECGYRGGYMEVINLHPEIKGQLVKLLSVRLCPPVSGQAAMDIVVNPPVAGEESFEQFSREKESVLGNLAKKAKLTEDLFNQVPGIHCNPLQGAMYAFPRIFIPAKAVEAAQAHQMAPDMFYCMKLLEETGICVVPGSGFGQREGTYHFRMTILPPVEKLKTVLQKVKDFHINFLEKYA
Assay: Primary qHTS assay for inhibitors of Glutamate pyruvate transaminase 2 (GPT2); note: nearly all actives have a fitted effect of over 60% in size
Conditions: Recombinant GPT2, coupled pyruvate oxidase/HRP Amplex Red fluorescence; series mostly up to 57.7 µM; activity change, negative = inhibition: at the top concentration
Description: Assay Provider: Zhenghe John Wang Ph.D.
Case Western Reserve University, Cleveland OH
Glutamate pyruvate transaminase 2 (GPT2) catalyzes the reversible transamination of glutamate and pyruvate to provide a-ketoglutarate and alanine. We have optimized an assay for GPT2 enzymatic activity that couples pyruvate formation to detection of fluorescence using an established pyruvate oxidase/horseradish peroxidase / Amplex Red system.
Screening conditions were 250uM a-KG, 2mM L-alanine, and 10ng/uL GPT2 in […] of solution; 10uL of Amplex reaction mix (outlined below) were added so that final concentrations of Amplex reagents in 50uL were 0.2mM ThPP, 0.2U/mL PO and HRP, and 50uM Amplex.
NOTE: The volume of GPT2 in the system depends on the activity of it. The activity is different every batch. You need to test the activity before the assay. For full plate assay with automation, plate 20uL of GPT2 buffer to pin into, then add 10uL of GPT2 dilution followed immediately by 10uL of substrate dilution. 2 Columns of the plate were devoted to GPT2 buffer ([…] PH7.5, 0.0001% Tween) + 50uM AOA (known GPT2 inhibitor) to serve as a positive control. Complete the assay as normal. Amplex-red buffer: […] PH7.5, 1 mM EDTA, 1 mM MgCl2.
1. Combine a-KG and L-alanine at desired concentrations and incubate for at least 10 minutes at 37C. Stocks of L-alanine and a-KG are diluted in distilled water. However, the stocks were diluted in GPT2 buffer for the assay.
2. Prepare GPT2 dilution at the desired concentration in GPT2 buffer.
3. Plate 40uL of GPT2 dilution with 40uL of substrate dilution and let incubate for 30 minutes at room temperature.
4. Add 20uL of Amplex reaction mix prepared as follows: 1.5uL 200U/mL Horseradish Peroxidase, 200mM Thiamine Pyrophosphate, 200U/mL Pyruvate Oxidase; 7.5uL 10mM Amplex Red; 288uL Amplex Buffer.
5. Incubate for 30 minutes at room temperature in the dark, then image using AM_Amplex_Fluorescence on plate reader nearest the window.
% is set by controls: 0 for no effect and ±100 for the full control effect; potency is the fitted concentration of half-maximal effect.

| SMILES | activity change, negative = inhibition | outcome | Potency |
| --- | --- | --- | --- |
| CN(Cc1ccsc1)Cc1nc(C(c2ccccc2)c2ccccc2)no1 | – | inactive | – |
| CCCN(C)c1nccnc1OC1CCN(C(=O)c2ccnn2C)C1 (stereo not drawn) | 2.99% | – | – |
| CO[C@@H]1COCC[C@H]1NC(=O)c1cn(CCN2CCNCC2)nn1 | – | inactive | – |
| Cc1cc(S(=O)(=O)NCC2CCOCC2)ccc1F | -5.6% | – | – |
| Cc1noc(C)c1[S+](=O)([O-])NC1CCN(Cc2ccc(-c3ccsc3)cc2)C1 (stereo not drawn) | – | inactive | – |
| O=C1[C@H]2CN(Cc3ccc(Cl)c(F)c3)C[C@H]2C(=O)N1CCc1ccccc1 | – | inactive | – |
| CCOC(=O)C1CCN(C(=O)c2ccc3nnc(Cc4ccc(Cl)cc4)n3c2)CC1 | 4.47% | – | – |
| O=[S+]([O-])(c1cccs1)N1CCN(c2nccc(Nc3ccccc3F)n2)CC1 | – | inactive | – |
| COc1ccc(-c2cc(-c3cccc4[nH]ncc34)cn3cncc23)cn1 | -3.99% [at 88.5 µM] | – | – |
| COc1ccc(C(=O)N2CCN(C(C(=O)O)c3cccc(O)c3)CC2)cc1 (stereo not drawn) | -24.9% | – | – |
| O=C(NCc1ccc(Cl)nc1)c1ccn2cncc2c1 | 0.404% [at 88.5 µM] | – | – |
| NC(=O)c1cccnc1N1CCN(CC2(O)CNCCOC2)CC1 (stereo not drawn) | – | inactive | – |
| COc1cccc(NC(=O)O[C@@H]2CO[C@H]3[C@@H]2OC[C@@H]3Nc2nccc(-c3cccs3)n2)c1 | -1.4% | – | – |
| COCCN1CC(CO)C2(CCN(Cc3cnn(C(C)C)c3)CC2)C1 (stereo not drawn) | – | inactive | – |
| COCCn1nc2n(c1=O)CCN(C(=O)c1ccco1)CC2 | – | inactive | – |
| O=C(c1ccc(C(F)(F)F)s1)N1CCCN(c2nnc3ccccn23)CC1 | -8.08% | – | – |
| CC(C)NC(=O)N1Cc2[nH]cnc2C[C@H]1c1nc(-c2ccc3c(c2)OCO3)no1 | – | inactive [at 88.5 µM] | – |
| O=C(NCc1ccc(Cl)nc1)c1cnn2ncccc12 | – | inactive | – |
| COc1ccc(C(=O)N2C[C@@H](Oc3cccnc3)C[C@H]2C(=O)N2CCOCC2)cc1 | – | inactive | – |
| O=C1C[C@H]2CC[C@@H](CN1)N2C(=O)c1csc2nc(-c3ccccc3Cl)cn12 | -4.63% | – | – |
| COc1ccc(CN2CCN(c3nc4ccccc4o3)CC2CCO)cc1C (stereo not drawn) | -2.15% [at 11.5 µM] | – | – |

| SMILES | activity change, negative = inhibition | outcome | Potency |
| --- | --- | --- | --- |
| COc1cc2c(cc1CN1C[C@H]3CC[C@@H]1CN(C(=O)c1cnccn1)C3)CCC2 | -13.2% | – | – |
| CN(CC1CCOCC1)C(=O)c1ccccc1 | -2.97% | – | – |
| COc1ccccc1Nc1ncc2c(n1)CN(C(=O)COc1ccccc1)CCN2 | – | inactive | – |
| CC(C)Cc1cc(CNc2nc(C(C)(C)C)nc3c2cnn3C)no1 | -29.9% | – | – |
| Cn1cc(CN2CCOC[C@H]2c2ncc(-c3cccc(F)c3)[nH]2)c2ccccc21 | -3.28% [at 88.5 µM] | – | – |
| COc1cccc(CN2C(=O)OC3(CCN(C(=O)C4CCC(OC)CC4)CC3)C2(C)c2cccnc2)c1 (stereo not drawn) | -4.1% | – | – |
| FC(F)(F)c1ccc(CN2CCn3c(nnc3-c3ccccc3)C2)cc1 | -4.47% | – | – |
| Fc1cccc(C2CCCCCN2Cc2cn(-c3ccccc3)nn2)c1 (stereo not drawn) | -3.5% [at 11.5 µM] | – | – |
| Cn1nccc1-c1cccc(-c2nc(N3CCOCC3)n(C)n2)c1 | -1.34% | – | – |
| O=C(NCCc1ccccc1)C1CN(C2CCCCC2)C(=O)N1 (stereo not drawn) | 2.65% [at 88.5 µM] | – | – |
| COCCN1C(=O)CCC2(C(=O)NCc3cn[nH]c3C)CCCC=C12 (stereo not drawn) | – | inactive | – |
| COC(=O)[C@@H]1Cc2ncn(Cc3ccc(Cl)cc3)c2CN1Cc1ccc(N(C)C)cc1 | 2.35% | – | – |
| C#CCN(Cc1nc(-c2cc(OC)ccc2F)oc1C)C1CCCCC1 | – | inactive | – |
| COc1cccc(CN2C(=O)OC3(CCN(C(=O)c4scnc4C)CC3)C2(C)c2cccnc2)c1 (stereo not drawn) | – | inactive | – |
| C#CCNC(=O)c1cn2cc(-c3ccccc3)sc2n1 | – | inactive [at 88.5 µM] | – |
| O=C(C1CCC1)N1CCC(n2cnnc2C2CC2)CC1 | -0.859% | – | – |
| COc1cccc(-c2ccc(C(=O)N3CCC(NC(=O)c4ccccc4OC)CC3)cc2)c1 | -18.1% | – | – |
| COc1ccc(C(=O)N(C)Cc2ccc(F)cc2)cc1 | 0.769% [at 88.5 µM] | – | – |
| Cc1ccccc1CN1CCCn2nc(C)c(-c3cccnc3N3CCOCC3)c21 | – | inactive [at 88.5 µM] | – |
| Cc1ccccc1-c1cn(C)c(=O)n2cc(CNc3ccccc3)nc12 | 0.941% [at 88.5 µM] | – | – |
| Cc1ccc(CN2CCC3(CC2)CN(C2CCC2)CC3CO)o1 (stereo not drawn) | 1.81% | – | – |

| SMILES | activity change, negative = inhibition | outcome | Potency |
| --- | --- | --- | --- |
| COCCC1(CO)CCCN(C(=O)c2ccc(S(N)(=O)=O)cc2)C1 (stereo not drawn) | – | inactive | – |
| O=C(Nc1ccccc1)N1CCCC(C(=O)N2CCCC(c3nc4ncccc4[nH]3)C2)C1 (stereo not drawn) | -5.86% | – | – |
| CN(C)C(=O)CCc1ccc2c(c1)CN(Cc1cn[nH]c1-c1ccc(F)cc1)CCO2 | -9.05% | – | – |
| CN(Cc1cccnc1)C(=O)CC(c1ccccc1)c1ccc(Cl)cc1 (stereo not drawn) | -5.94% | – | – |
| O=C(C1CCCN(Cc2cccc(-c3ccc(F)cc3F)c2)C1)N1CCCCC1 (stereo not drawn) | -2.29% | – | – |
| Cc1cc(N)n(CC(=O)N[C@@H]2COCC[C@H]2Oc2ccc(C(N)=O)cc2)n1 | 2.4% | – | – |
| COc1ccc(C(=O)N2C[C@@H](F)[C@@H](OCc3nc4ccc(C(F)(F)F)cc4[nH]3)C2)cc1 | -4.76% | – | – |
| Cc1ccc(S(=O)(=O)N2CCCC(CCC(=O)NC3CCCCC3)C2)cc1 (stereo not drawn) | 1.92% | – | – |
| C=CCN(C)C(=O)C[C@@H]1c2nc(NC(=O)c3ccc(C(C)(C)C)cc3)sc2C[C@@H]2[C@](C)(CO)[C@H](O)CC[C@]21C | 1.21% | – | – |
| COC(=O)[C@@H]1CN(C(=O)c2cccnc2)CCN1C(C)=O | -50.5% [at 88.5 µM] | – | – |
| CNCC(O)c1ccc(O)c(O)c1 (stereo not drawn) | – | – | 6.31 µM (active) |
| CCc1cccc2c(C(CC(=O)NCC(C)C)c3cccc(OC)c3)c[nH]c12 (stereo not drawn) | 2.13% | – | – |
| COCCN1C(=O)N(CCc2ccccc2)C(=O)C12CCN(C/C=C/c1ccccc1)CC2 | 0.511% | – | – |
| COc1ccc(-n2nc(C)c([C@H]3C=C[C@@H](OC(=O)Nc4cccc(F)c4)C3)c2C)cc1 | -5.57% [at 88.5 µM] | – | – |
| CC(NC(=O)c1ccc(C(C)(C)C)cc1)C(=O)N1CCN(c2ccccn2)CC1 (stereo not drawn) | -5.47% | – | – |
| NC1(C(=O)NCCC2CCCN(Cc3ccc4occc4c3)C2)CC1 (stereo not drawn) | -9.89% | – | – |
| CCOC(=O)c1ccc(NC(=O)Cn2c(N3CCOCC3)nc(CC)cc2=O)cc1 | – | inactive | – |
| O=C(NC1CCN(C(=O)c2ccc(-c3cncnc3)cc2)CC1)c1ccccn1 | 4% | – | – |
| O=C(NCCCc1ccccc1)c1n[nH]c2c1CN(C(=O)C1CC1)CC2 | – | inactive | – |
| CCC(C)(C)C(=O)N1CC(c2nnc(-c3ccncc3)o2)C2(CCOCC2)C1 (stereo not drawn) | – | inactive | – |
| CC(C)(O)CCc1cccc(C(=O)NC2CCN(c3ncccc3C#N)CC2)c1 | -5.56% | – | – |
